# Assay results from paper PMC12820563, “FoxP3 forms a head-to-head dimer in vivo and stabilizes its multimerization on adjacent microsatellites”.
# Over roughly 16,000 sequences, “rpm ratio (pull-down/input)” has its median near 0.94; the highest 2% begin near 1.7. The sample as a whole holds a higher share of the highest values than the screen did.
# Biological target: T1, MBP-FoxP1dN (Mus musculus, UniProt P58462 326-579)
# T1 sequence: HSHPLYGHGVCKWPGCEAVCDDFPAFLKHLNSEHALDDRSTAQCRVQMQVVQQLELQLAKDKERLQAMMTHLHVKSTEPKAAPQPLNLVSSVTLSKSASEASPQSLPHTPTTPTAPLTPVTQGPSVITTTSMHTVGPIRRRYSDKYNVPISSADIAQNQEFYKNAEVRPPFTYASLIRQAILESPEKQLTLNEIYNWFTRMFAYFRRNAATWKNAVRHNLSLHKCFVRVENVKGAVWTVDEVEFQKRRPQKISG
# Assay: PD-seq (MBP pull-down with sequencing); 20 mM Tris-HCl pH 7.5, 100 mM NaCl, 1.5 mM MgCl2, 0.4 uM protein, 0.1 uM dsDNA library, 30 min, room temperature, amylose pull-down; high values mean tight binding
# Conditions: protein: recombinant; tags: His6-MBP; chain copies: 2; dsDNA, one strand shown
# Summary of the method: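 A fragment of mouse FoxP3 or FoxP1 without its N-terminus, carrying a His6-MBP tag and produced in E. coli, was combined at 0.4 µM with a 0.1 µM degenerate double-stranded DNA library filled in with Klenow. The mixture sat for 30 min at room temperature in Tris pH 7.5 buffer containing NaCl and MgCl2. Protein–DNA complexes were captured on amylose resin, washed three times, and the DNA was freed with proteinase K, barcoded by PCR and sequenced on Illumina. Binding is expressed as reads-per-million enrichment of pull-down over input, with replicates pooled.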
row,Sequence,binding signal
1,GATGATTGTTCTCCCAGCTGATGAATTGCATTTTTCGAGTAAACAAATTTTCCTAATCTTTCTGTTCAAGCGCCATCTAC,1.69 RPM ratio (pull-down/input)
2,GATGATTGTTCTCCCAGCTGATGAATTTCAAACATCGAGTAAACAAATTTTCCTAATCTTTCTGTTCAAGCGCCATCTAC,1.18 RPM ratio (pull-down/input)
3,GATGATTGTTCTCCCAGCTGATGAATTGATTGTATCGAGTAAACAAATTTTCCTAATCTTTCTGTTCAAGCGCCATCTAC,1.54 RPM ratio (pull-down/input)
4,GATGATTGTTCTCCCAGCTGATGAATTAGTCCTCTCGAGTAAACAAATTTTCCTAATCTTTCTGTTCAAGCGCCATCTAC,0.936 RPM ratio (pull-down/input)
5,GATGATTGTTCTCCCAGCTGATGAATTTATTACGTCGAGTAAACAAATTTTCCTAATCTTTCTGTTCAAGCGCCATCTAC,1.11 RPM ratio (pull-down/input)
6,GATGATTGTTCTCCCAGCTGATGAATTTCTTCTTTCGAGTAAACAAATTTTCCTAATCTTTCTGTTCAAGCGCCATCTAC,1.01 RPM ratio (pull-down/input)
7,GATGATTGTTCTCCCAGCTGATGAATTTTTTTTCTCGAGTAAACAAATTTTCCTAATCTTTCTGTTCAAGCGCCATCTAC,0.756 RPM ratio (pull-down/input)
8,GATGATTGTTCTCCCAGCTGATGAATTTATTATGTCGAGTAAACAAATTTTCCTAATCTTTCTGTTCAAGCGCCATCTAC,1.4 RPM ratio (pull-down/input)
9,GATGATTGTTCTCCCAGCTGATGAATTTTTTACGTCGAGTAAACAAATTTTCCTAATCTTTCTGTTCAAGCGCCATCTAC,0.984 RPM ratio (pull-down/input)
10,GATGATTGTTCTCCCAGCTGATGAATTTATTACTTCGAGTAAACAAATTTTCCTAATCTTTCTGTTCAAGCGCCATCTAC,1.29 RPM ratio (pull-down/input)
11,GATGATTGTTCTCCCAGCTGATGAATTAATTATGTCGAGTAAACAAATTTTCCTAATCTTTCTGTTCAAGCGCCATCTAC,1.07 RPM ratio (pull-down/input)
12,GATGATTGTTCTCCCAGCTGATGAATTAACGCTGTCGAGTAAACAAATTTTCCTAATCTTTCTGTTCAAGCGCCATCTAC,0.97 RPM ratio (pull-down/input)
13,GATGATTGTTCTCCCAGCTGATGAATTCTTTCAATCGAGTAAACAAATTTTCCTAATCTTTCTGTTCAAGCGCCATCTAC,0.972 RPM ratio (pull-down/input)
14,GATGATTGTTCTCCCAGCTGATGAATTTGTGTTGTCGAGTAAACAAATTTTCCTAATCTTTCTGTTCAAGCGCCATCTAC,2.64 RPM ratio (pull-down/input)
15,GATGATTGTTCTCCCAGCTGATGAATTAAAGGTCTCGAGTAAACAAATTTTCCTAATCTTTCTGTTCAAGCGCCATCTAC,0.774 RPM ratio (pull-down/input)
16,GATGATTGTTCTCCCAGCTGATGAATTGGTTTGGTCGAGTAAACAAATTTTCCTAATCTTTCTGTTCAAGCGCCATCTAC,0.947 RPM ratio (pull-down/input)
17,GATGATTGTTCTCCCAGCTGATGAATTTATTATATCGAGTAAACAAATTTTCCTAATCTTTCTGTTCAAGCGCCATCTAC,1.22 RPM ratio (pull-down/input)
18,GATGATTGTTCTCCCAGCTGATGAATTATGCGATTCGAGTAAACAAATTTTCCTAATCTTTCTGTTCAAGCGCCATCTAC,1.06 RPM ratio (pull-down/input)
19,GATGATTGTTCTCCCAGCTGATGAATTGACCGCGTCGAGTAAACAAATTTTCCTAATCTTTCTGTTCAAGCGCCATCTAC,0.965 RPM ratio (pull-down/input)
20,GATGATTGTTCTCCCAGCTGATGAATTCTATTTTTCGAGTAAACAAATTTTCCTAATCTTTCTGTTCAAGCGCCATCTAC,1.61 RPM ratio (pull-down/input)
21,GATGATTGTTCTCCCAGCTGATGAATTATTATGATCGAGTAAACAAATTTTCCTAATCTTTCTGTTCAAGCGCCATCTAC,1.41 RPM ratio (pull-down/input)

row,Sequence,binding signal
1,GATGATTGTTCTCCCAGCTGATGAATTATTTCAATCGAGTAAACAAATTTTCCTAATCTTTCTGTTCAAGCGCCATCTAC,1.11 RPM ratio (pull-down/input)
2,GATGATTGTTCTCCCAGCTGATGAATTGTTTTGATCGAGTAAACAAATTTTCCTAATCTTTCTGTTCAAGCGCCATCTAC,2.01 RPM ratio (pull-down/input)
3,GATGATTGTTCTCCCAGCTGATGAATTCTTATTGTCGAGTAAACAAATTTTCCTAATCTTTCTGTTCAAGCGCCATCTAC,2.49 RPM ratio (pull-down/input)
4,GATGATTGTTCTCCCAGCTGATGAATTACTGATATCGAGTAAACAAATTTTCCTAATCTTTCTGTTCAAGCGCCATCTAC,1.18 RPM ratio (pull-down/input)
5,GATGATTGTTCTCCCAGCTGATGAATTATGTGTGTCGAGTAAACAAATTTTCCTAATCTTTCTGTTCAAGCGCCATCTAC,1.4 RPM ratio (pull-down/input)
6,GATGATTGTTCTCCCAGCTGATGAATTTTGTATATCGAGTAAACAAATTTTCCTAATCTTTCTGTTCAAGCGCCATCTAC,2.33 RPM ratio (pull-down/input)
7,GATGATTGTTCTCCCAGCTGATGAATTATTGTTTTCGAGTAAACAAATTTTCCTAATCTTTCTGTTCAAGCGCCATCTAC,2.83 RPM ratio (pull-down/input)
8,GATGATTGTTCTCCCAGCTGATGAATTAAACTCCTCGAGTAAACAAATTTTCCTAATCTTTCTGTTCAAGCGCCATCTAC,0.846 RPM ratio (pull-down/input)
9,GATGATTGTTCTCCCAGCTGATGAATTTTTTTCCTCGAGTAAACAAATTTTCCTAATCTTTCTGTTCAAGCGCCATCTAC,0.754 RPM ratio (pull-down/input)
10,GATGATTGTTCTCCCAGCTGATGAATTCTGGAGATCGAGTAAACAAATTTTCCTAATCTTTCTGTTCAAGCGCCATCTAC,0.812 RPM ratio (pull-down/input)
11,GATGATTGTTCTCCCAGCTGATGAATTACTGATTTCGAGTAAACAAATTTTCCTAATCTTTCTGTTCAAGCGCCATCTAC,1.24 RPM ratio (pull-down/input)
12,GATGATTGTTCTCCCAGCTGATGAATTTCTATACTCGAGTAAACAAATTTTCCTAATCTTTCTGTTCAAGCGCCATCTAC,0.903 RPM ratio (pull-down/input)
13,GATGATTGTTCTCCCAGCTGATGAATTCGGACCCTCGAGTAAACAAATTTTCCTAATCTTTCTGTTCAAGCGCCATCTAC,0.79 RPM ratio (pull-down/input)
14,GATGATTGTTCTCCCAGCTGATGAATTGCGCCATTCGAGTAAACAAATTTTCCTAATCTTTCTGTTCAAGCGCCATCTAC,1.14 RPM ratio (pull-down/input)
15,GATGATTGTTCTCCCAGCTGATGAATTAACACATTCGAGTAAACAAATTTTCCTAATCTTTCTGTTCAAGCGCCATCTAC,1.18 RPM ratio (pull-down/input)
16,GATGATTGTTCTCCCAGCTGATGAATTATCCATTTCGAGTAAACAAATTTTCCTAATCTTTCTGTTCAAGCGCCATCTAC,0.915 RPM ratio (pull-down/input)
17,GATGATTGTTCTCCCAGCTGATGAATTCTGTTGTTCGAGTAAACAAATTTTCCTAATCTTTCTGTTCAAGCGCCATCTAC,2.6 RPM ratio (pull-down/input)
18,GATGATTGTTCTCCCAGCTGATGAATTTTGTGTATCGAGTAAACAAATTTTCCTAATCTTTCTGTTCAAGCGCCATCTAC,2.15 RPM ratio (pull-down/input)
19,GATGATTGTTCTCCCAGCTGATGAATTCCAACTTTCGAGTAAACAAATTTTCCTAATCTTTCTGTTCAAGCGCCATCTAC,0.884 RPM ratio (pull-down/input)
20,GATGATTGTTCTCCCAGCTGATGAATTGTTGTTGTCGAGTAAACAAATTTTCCTAATCTTTCTGTTCAAGCGCCATCTAC,3.2 RPM ratio (pull-down/input)
21,GATGATTGTTCTCCCAGCTGATGAATTTAGTGTTTCGAGTAAACAAATTTTCCTAATCTTTCTGTTCAAGCGCCATCTAC,1.15 RPM ratio (pull-down/input)

row,Sequence,binding signal
1,GATGATTGTTCTCCCAGCTGATGAATTAGACTGATCGAGTAAACAAATTTTCCTAATCTTTCTGTTCAAGCGCCATCTAC,0.851 RPM ratio (pull-down/input)
2,GATGATTGTTCTCCCAGCTGATGAATTGGCCTTCTCGAGTAAACAAATTTTCCTAATCTTTCTGTTCAAGCGCCATCTAC,0.772 RPM ratio (pull-down/input)
3,GATGATTGTTCTCCCAGCTGATGAATTCTTCATGTCGAGTAAACAAATTTTCCTAATCTTTCTGTTCAAGCGCCATCTAC,0.907 RPM ratio (pull-down/input)
4,GATGATTGTTCTCCCAGCTGATGAATTCATGTTTTCGAGTAAACAAATTTTCCTAATCTTTCTGTTCAAGCGCCATCTAC,2.2 RPM ratio (pull-down/input)
5,GATGATTGTTCTCCCAGCTGATGAATTCTGTACCTCGAGTAAACAAATTTTCCTAATCTTTCTGTTCAAGCGCCATCTAC,0.846 RPM ratio (pull-down/input)
6,GATGATTGTTCTCCCAGCTGATGAATTGCTGAGATCGAGTAAACAAATTTTCCTAATCTTTCTGTTCAAGCGCCATCTAC,0.969 RPM ratio (pull-down/input)
7,GATGATTGTTCTCCCAGCTGATGAATTTGTTTACTCGAGTAAACAAATTTTCCTAATCTTTCTGTTCAAGCGCCATCTAC,2.62 RPM ratio (pull-down/input)
8,GATGATTGTTCTCCCAGCTGATGAATTAAATGCGTCGAGTAAACAAATTTTCCTAATCTTTCTGTTCAAGCGCCATCTAC,1.43 RPM ratio (pull-down/input)
9,GATGATTGTTCTCCCAGCTGATGAATTGTTTACTTCGAGTAAACAAATTTTCCTAATCTTTCTGTTCAAGCGCCATCTAC,2.82 RPM ratio (pull-down/input)
10,GATGATTGTTCTCCCAGCTGATGAATTGAATTGTTCGAGTAAACAAATTTTCCTAATCTTTCTGTTCAAGCGCCATCTAC,0.984 RPM ratio (pull-down/input)
11,GATGATTGTTCTCCCAGCTGATGAATTCACTCCCTCGAGTAAACAAATTTTCCTAATCTTTCTGTTCAAGCGCCATCTAC,0.792 RPM ratio (pull-down/input)
12,GATGATTGTTCTCCCAGCTGATGAATTCCTCAAGTCGAGTAAACAAATTTTCCTAATCTTTCTGTTCAAGCGCCATCTAC,0.819 RPM ratio (pull-down/input)
13,GATGATTGTTCTCCCAGCTGATGAATTTGTGTACTCGAGTAAACAAATTTTCCTAATCTTTCTGTTCAAGCGCCATCTAC,2.09 RPM ratio (pull-down/input)
14,GATGATTGTTCTCCCAGCTGATGAATTAACAGTTTCGAGTAAACAAATTTTCCTAATCTTTCTGTTCAAGCGCCATCTAC,1.09 RPM ratio (pull-down/input)
15,GATGATTGTTCTCCCAGCTGATGAATTGGTATTTTCGAGTAAACAAATTTTCCTAATCTTTCTGTTCAAGCGCCATCTAC,2.46 RPM ratio (pull-down/input)
16,GATGATTGTTCTCCCAGCTGATGAATTGGATGTATCGAGTAAACAAATTTTCCTAATCTTTCTGTTCAAGCGCCATCTAC,1.1 RPM ratio (pull-down/input)
17,GATGATTGTTCTCCCAGCTGATGAATTCGCCCGATCGAGTAAACAAATTTTCCTAATCTTTCTGTTCAAGCGCCATCTAC,0.901 RPM ratio (pull-down/input)
18,GATGATTGTTCTCCCAGCTGATGAATTACAAACATCGAGTAAACAAATTTTCCTAATCTTTCTGTTCAAGCGCCATCTAC,2.67 RPM ratio (pull-down/input)
19,GATGATTGTTCTCCCAGCTGATGAATTTGGGGTGTCGAGTAAACAAATTTTCCTAATCTTTCTGTTCAAGCGCCATCTAC,0.832 RPM ratio (pull-down/input)
20,GATGATTGTTCTCCCAGCTGATGAATTCTCTTATTCGAGTAAACAAATTTTCCTAATCTTTCTGTTCAAGCGCCATCTAC,0.995 RPM ratio (pull-down/input)
21,GATGATTGTTCTCCCAGCTGATGAATTTGTAATATCGAGTAAACAAATTTTCCTAATCTTTCTGTTCAAGCGCCATCTAC,1.36 RPM ratio (pull-down/input)
